In the library only some 7.1% were active in any assay of this set; here they are far more common.
ATXN2 expr inh = reduces ATXN2 reporter expression in HEK-293 cells. actives 0.72% (n = 360,000). AID 1745845. HEK-293 ATXN2-luciferase reporter, luminescence, 24 h. Potency, µM (doses to about 57 µM), most hits filed as inhibitors; note: nearly all actives have a fitted effect of over 55% in size
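qHTS (up to 57 uM final) was run with 24 h compound exposure of reporter cells at 37 °C. Each well was multiplexed: SteadyGlo luminescence measured ATXN2-luciferase expression after a fluorogenic Gly-Phe-AFC viability readout (25 uM final).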
SW480 rereplic = DNA re-replication induction in SW480 cells; SW480 DNA re-replication, Hoechst DNA content imaging, 48 h; Potency, µM (series often up to 46.1 µM), usual class: activators; actives 1.8% (n = 340,000); AID 624297; note: nearly all actives have a fitted effect of over 55% in size
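Image-based read-out: total Hoechst fluorescence of nuclei (405 nm excitation, 500-530 nm emission), with hits raising the fraction of high-intensity nuclei. SW480 colon cells incubated 48 hr with compounds at 37 C.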
PINK1 expr mod = PINK1 expression modulation. PINK1 immunofluorescence, high-content cytometry, 24 h. Potency, µM (highest dose often 76.6 µM), usual class: activators. actives 0.2% (n = 410,000). AID 624263; active = well fitted activation curve with a large enough effect; inconclusive = small, poorly fitted or top-dose-only effect; cell line not stated here; note: nearly all actives have a fitted effect of over 65% in size
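Readout is PINK1 immunofluorescence, quantified alongside mitochondrial, cell and nuclear markers by laser-scanning microplate cytometry. Cells from a stable line were exposed to compound titrations (5 concentrations) for 24 hours, with CCCP controls.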
MCF10A rerep = inducers of DNA re-replication in MCF 10A breast cells; Potency, µM (doses to about 46.1 µM), hits mostly activators; AID 624296; MCF 10A DNA re-replication, Hoechst nuclear intensity, 48 h; actives 2.9% (n = 350,000); note: nearly all actives have a fitted effect of over 50% in size
S2 tox = cell viability loss in ATXN counter-screen; AID 651635; actives 0.49% (n = 400,000); S2 cells (HEK-293 line with an ATXN2-luciferase reporter) viability, CellTiter-Fluor protease fluorescence, 24 h; Potency, µM (titrated, usually from 56.7 µM), usual class: cytotoxic; note: nearly all actives have a fitted effect of over 40% in size
IL1B secr inh = blocks inflammasome-driven IL-1 beta release | activity change, % at 57.5 µM | actives 4.7% (n = 360,000) | THP-1 LPS/ATP IL-1B secretion, AlphaLISA, 16 h; stronger effect = lower value; in the data active = activity change below about -50%; inconclusive = mostly about -30% to -49%
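Secreted IL-1B measured by AlphaLISA bead assay after 16 h compound exposure of THP-1 cells; compounds (final up to 57.5 uM) added 1 h before LPS (250 ng/mL) and ATP (1.25 mM) stimulation; lower signal means less secretion.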
A number is an active result; [ ] = dose if it differs, or a comment. Unless noted, calls come from the whole dose curve; as a rule, active = well fitted curve in the direction sought with a large enough effect; inconclusive = small, poorly fitted or top-dose-only effect, or another doubt; inactive = no such curve, though single readings can be large; an effect the other way counts as inactive or inconclusive.

Screening CC1(c2ccc(Cl)cc2)NC(=O)N(CC(=O)NCCC2=CCCCC2)C1=O (configuration not stated) returned ATXN2 expr inh inactive, SW480 rereplic 0.16µM, PINK1 expr mod inactive, MCF10A rerep inactive, S2 tox inactive and IL1B secr inh inactive.
Screening COc1ccccc1C(=O)Nn1c(C)nc2ccccc2c1=O returned ATXN2 expr inh inactive, SW480 rereplic inactive, PINK1 expr mod inactive, MCF10A rerep inactive, S2 tox inactive and IL1B secr inh inactive.
O=C(CSc1ncnc2sc3c(c12)CCCC3)c1ccco1 was read as ATXN2 expr inh inactive, SW480 rereplic inactive, PINK1 expr mod inactive, MCF10A rerep inconclusive, S2 tox inactive and IL1B secr inh inactive.
For Cc1cc([N+](C)(C)C)cc(C)c1/C=C/c1ccnc2ccccc12 the results were PINK1 expr mod inactive.
Screening COc1cc(N2CCC(N3CCN(C)CC3)CC2)ccc1Nc1ncc(Cl)c(Nc2ccccc2S(=O)(=O)C(C)C)n1 returned ATXN2 expr inh 19µM.
For CCc1ccc(C(=O)c2cn(CC(=O)Nc3cc(F)ccc3F)c3nc(C)ccc3c2=O)cc1 the results were ATXN2 expr inh inactive, PINK1 expr mod inactive and S2 tox inactive.
`Cn1ccsc1=NC(=O)c1ccc(Cl)c([N+](=O)[O-])c1` gave SW480 rereplic inactive, PINK1 expr mod inactive, MCF10A rerep inactive, S2 tox inconclusive and IL1B secr inh inactive.
N#CC[C@H](C1CCCC1)n1cc(-c2ncnc3[nH]ccc23)cn1 was read as ATXN2 expr inh inactive.
`N=c1c2c(n(Cc3ccc(Cl)c(Cl)c3)c3c1CCC3)CCCC2` gave ATXN2 expr inh inconclusive, SW480 rereplic inactive, PINK1 expr mod inconclusive, MCF10A rerep inconclusive, S2 tox inconclusive and IL1B secr inh -72.3.
Cc1nc([N+](=O)[O-])c(SCC(N)=O)n1Cc1ccccc1 was read as SW480 rereplic inactive, PINK1 expr mod inactive, MCF10A rerep inactive, S2 tox inactive and IL1B secr inh inactive.
`COc1ccccc1C(CNC(=O)c1ccco1)N1CCCC1` (configuration not stated) gave SW480 rereplic inactive, PINK1 expr mod inactive, MCF10A rerep inactive, S2 tox inactive and IL1B secr inh inactive.
Clc1ccc2c(c1)C1OCCC1C(c1ccco1)N2 (configuration not stated) was read as ATXN2 expr inh inactive, SW480 rereplic inactive, PINK1 expr mod inactive, MCF10A rerep inconclusive, S2 tox inconclusive and IL1B secr inh -74.
For O=C(CSC1=NCCN1)NC12CC3CC(CC(C3)C1)C2 the results were ATXN2 expr inh inactive, SW480 rereplic inactive[9.22 µM], PINK1 expr mod inactive, MCF10A rerep inconclusive, S2 tox inactive and IL1B secr inh -100.
Cc1ccccc1CN1CCN(CC(=O)NCc2ccccc2Cl)C1=O was read as PINK1 expr mod inactive.
For CCc1ccc(/C=C/C(=O)c2cc(Br)ccc(=O)c2O)cc1 the results were ATXN2 expr inh 31.6µM, SW480 rereplic inconclusive, PINK1 expr mod inactive, MCF10A rerep inconclusive, S2 tox inconclusive and IL1B secr inh inactive.
Screening Cn1c(Sc2ccccc2Cl)c(C=O)c2ccccc21 returned ATXN2 expr inh inactive, SW480 rereplic inactive, PINK1 expr mod inactive, MCF10A rerep inconclusive, S2 tox inconclusive and IL1B secr inh -63.
`OCCN(CCO)c1ncnc2c1sc1nc(N3CCOCC3)c3c(c12)CCCC3` gave ATXN2 expr inh inactive, SW480 rereplic inactive, PINK1 expr mod inactive, MCF10A rerep inactive, S2 tox inactive and IL1B secr inh inactive.
Screening COc1ccc(Cl)cc1NC(=O)CN1C(=O)COc2ccc(S(=O)(=O)NC3CCCC3)cc21 returned ATXN2 expr inh inactive, PINK1 expr mod inactive and S2 tox inconclusive.

Source: PubChem BioAssay
